In all, about 1,700 compounds were measured (“T2 sensor activation Q score (MG/GFP ratio z-score vs DMSO controls)”: median about 0.3, highest 2% from about 1.9 on). The sample as a whole holds a higher share of the highest values than the screen did.
tested on: ppGalNAc-T2 sensor; assay: T2 sensor activation Q score (MG/GFP ratio z-score vs DMSO controls) (SD units); higher = more sensor activation (inhibition of ppGalNAc-T2 glycosylation); conditions: HEK293 sensor cells; 10 µM; 6 h
Method: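 Cells were treated with compound at 10 uM for 6 h, then MG/GFP ratio was read by flow cytometry (10,000 cells per well, duplicate wells). Q = (R - R_neg)/SD_neg relative to DMSO vehicle controls; the signal rises when the glycosyltransferase is inhibited.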

Structure (SMILES) | T2 sensor activation Q score
CCCCOc1ccc(Nc2cc(Cl)ccc2C(=O)O)cn1 | 1.2
O=C(O)/C=C/C(=O)N1Cc2cc3ccccc3nc2C1 | -0.3
CC(C)C[C@H](NC(=O)[C@H](CCc1ccccc1)NC(=O)CN1CCOCC1)C(=O)N[C@@H](Cc1ccccc1)C(=O)N[C@@H](CC(C)C)C(=O)[C@@]1(C)CO1 | -1.65
CC(=O)C1C=CC(C)(C(=O)O)C2C=C(C)C(=O)C(C)(O)C12 (configuration not stated) | 0.2
CCn1c(=O)n(C)c2c(=O)n(C)c(=O)n(C)c21 | -1.1
FC(F)(F)c1cccc(OCC2CNC(=S)O2)c1 (configuration not stated) | 0.65
NC(=O)c1ccccc1NC(=O)COc1ccc(Cl)cc1 | -0.45
O=C1c2ccccc2C(=Cc2cccnc2)c2ccccc21 | 0.2
COc1ccc2nc3cc(Cl)ccc3c(Nc3cc(C(C)C)c(O)cc3C)c2c1 | 0.55
CC(=NNC(N)=O)c1ccc(Cl)c(-n2cccc2)c1 | 0.6
CCN1CCCC(Sc2nc3c([nH]2)c(=S)n(C)c(=O)n3C)C1 (configuration not stated) | 0.45
COCC(=O)Oc1cc(-c2ccc(C)cc2C)c(OC(=O)COC)c(-c2ccc(C)cc2C)c1 | 0.9
O=c1[nH]c(=S)c2ncn(-c3ccccc3)c2[nH]1 | -1.3
c1ccc(-c2nc3ccccc3s2)nc1 | 0.6
c1ccc(-c2nc(-c3ccccn3)nc(-c3ccccn3)n2)nc1 | -0.55
O=C(/C=C/c1ccccc1)CC(c1ccccc1)N1CCOCC1 (configuration not stated) | -0.6
Cc1ccc(NC(=O)NNC(=O)CSC2CCc3ccccc32)c(C)c1 (configuration not stated) | -1.2
NC(=O)c1nnsc1-c1ccc(-c2snnc2C(N)=O)cc1 | 1.7
CN(C)c1ccc2c(c1)Sc1cc(N(C)C)ccc1N2C(=O)c1ccccc1 | 2.55
CN(C)c1ccc(/C=C(\C#N)C(=O)c2ccccc2)cc1 | -0.3
Cc1nc(N)nc(Nc2ccc(C#N)cc2)c1Br | 2.35

Structure (SMILES) | T2 sensor activation Q score
O=[N+]([O-])c1ccc2c3ccccc3[s+]([O-])c2c1 (configuration not stated) | 0.25
N#CC(c1ccccc1)C(C/C(=N\O)c1ccccc1)c1ccccc1 (configuration not stated) | -0.8
NNC(=O)Cc1cc(=O)[nH][nH]1 | -0.7
O=[N+]([O-])c1c(N2CCN(CCO)CC2)nc2ccccn12 | 0.7
NS(=O)(=O)c1cc2c(cc1Cl)NC(CC1CCCC1)NS2(=O)=O (configuration not stated) | 0.8
Nc1nc(SCc2ccccn2)c2ncn(C3OC(CO)C(O)C3O)c2n1 (configuration not stated) | -0.15
Cc1ccc(C#CC(C)(O)C(C)(C)C)cn1 (configuration not stated) | -0.05
Nc1ccc(SCc2nc3cccc4c3n2CCC4)cc1 | 0.35
O=c1[nH]cc(Cl)cc1Cl | 0.5
Nc1ccc(C(=O)Nc2cccc(N)c2)cc1 | -0.5
C/C=C1\NC(=O)[C@H]2CSSCC/C=C/[C@H](CC(=O)N[C@H](C(C)C)C(=O)N2)OC(=O)[C@H](C(C)C)NC1=O | 3
Oc1ccc(Cc2ccccc2Cl)c(O)c1 | 1.95
COc1ccccc1NC(=O)Oc1cccc(OC(=O)c2ccccc2)c1 | 0.2
Cc1nnc(-n2cccc2)s1 | 1.4
O=C(c1ccccc1)c1ccc(-c2ccc(O)cc2)cc1 | 1.55
CCOP(=O)(OCC)/C(C#N)=C/c1ccc([N+](=O)[O-])cc1 | 2.3
Cn1ncc2c(Sc3ccc(Cl)cc3)ncnc21 | 1.3
OC(c1cc(-c2ccc(C(F)(F)F)cc2)nc(C(F)(F)F)c1)C1CCCCN1 (configuration not stated) | 0.5
O=[N+]([O-])c1cccc(/C=C/c2ccccn2)c1 | -1.2
COc1cnc(SC)nc1Nc1ccc(C#N)cc1 | 1.65
c1ccc(NN(Cc2ccncc2)c2ccccc2)cc1 | 0.95

Structure (SMILES) | T2 sensor activation Q score
CCOC(=O)N1C/C(=C\c2ccccc2)C(=O)/C(=C/c2ccccc2)C1 | 2.95
Cc1cc(-n2cnc3c(=O)[nH]cnc32)ccc1N | 1.35
CSc1nc(N)c(C(=O)Nc2ccc([N+](=O)[O-])cc2)s1 | 0.05
CCOP(=O)(OCC)/C(C#N)=C/c1ccc(-c2ccc(F)cc2F)o1 | -0.9
Cc1csc(NC(=O)c2ccc(C(=O)Nc3nc(C)cs3)cc2)n1 | 0.5
S=c1[nH]c2ccccc2c2ccccc12 | 1.95
CC1=CN2C(c3cccc([N+](=O)[O-])c3)=NON(c3ccc(C)cn3)C2C=C1 (configuration not stated) | 0.85
Cc1cc2nc(-c3ccccn3)c(-c3ccccn3)nc2cc1C | 2.4
Cc1ccc(S(=O)(=O)Oc2cc(N)c3c(n2)CCC3)cc1 | 0.3
CCOC(=O)C(=O)C1C(=O)Nc2ccccc21 (configuration not stated) | 1.15
O=C(/C=C/c1cccnc1)/C=C/c1cccnc1 | 1.6
CCC1=C[C@@H]2CN(C1)Cc1c([nH]c3ccccc13)[C@@](C(=O)OC)(c1cc3c(cc1OC)N(C)[C@H]1[C@@](O)(C(=O)OC)[C@H](OC(C)=O)[C@]4(CC)C=CCN5CC[C@]31[C@@H]54)C2 | 1.1
c1ccc(-c2nnc3oc(-c4cccs4)nn23)cc1 | -1.05
CC(=O)[C@H]1CC[C@H]2[C@@H]3CCC4=CC(=O)C=C[C@]4(C)[C@H]3C(=O)C[C@]12C | 1.65
CCCCSc1ncnc2[nH]ncc12 | 0.45
Cc1ccc(S(=O)(=O)NNC(=O)C23CCC(CC2)C3)cc1 | 1.95
COc1cc(-c2ccc(Nc3ccccc3C(=O)O)c(OC)c2)ccc1Nc1ccccc1C(=O)O | -0.5
C=C(C)C(=O)Oc1ccc(N=Nc2ccc(C)cc2)ccc1=O | 1.1
CC1(C)c2ccccc2-c2nc3ccccc3cc2C1O (configuration not stated) | -0.95
CC(C)(C)CC(C)(C)N1CNC(=S)NC1 | 0.45
Nc1ccccc1C(=O)Nc1ccc(Cl)cc1Cl | 0.45

Structure (SMILES) | T2 sensor activation Q score
CN(C)c1ccc(C(c2ccc(N(C)C)cc2)c2ccc([N+](=O)[O-])cc2)cc1 | 0.55
S=c1cn[nH]c2ccccc12 | 0.55
Nc1o[nH]c(=O)c1C1CCCCC1 | -0.8
c1ccc2c(c1)nnn2-c1ccncc1 | -0.1
CN(C)c1nc(Cl)nc2c1nc(Cl)n2C1CCCCO1 (configuration not stated) | 1.4
CCCCSc1cc(=O)[nH]c(N)n1 | 1.85
Cc1cc(/C=C2\SC(=S)NC2=O)cc(C)c1O | 0.35
O=c1nc(Oc2ccccc2)nc2ncccn12 | 1.9
COc1ccc(-c2cc(-c3ccccc3)c(-c3ccccc3)nn2)cc1 | -0.95
C[C@]12CC[C@H](O)CC1=CC[C@@H]1[C@@H]2CC[C@]2(C)c3[nH]ncc3C[C@@H]12 | 0.2
NC(=O)c1ccccc1OCC(=O)Nc1ccc(Cl)c(Cl)c1 | 0.1
Cc1ccc(Cl)cc1NC(=O)c1cc2ccccc2cc1O | -0.35
Oc1ccc(-c2nc3ccccc3s2)c(O)c1 | 0.2
c1ccc2[nH]c(-c3ccncc3)nc2c1 | -1.1
CCOc1ccc(/C=C2\CCc3ccccc3C2=O)cc1 | 0.5
O=C(Nc1ccc(Br)cc1)Nc1ccccc1Cl | -0.9
Cc1cc(N)c2cc(NC(=O)C=Cc3ccccc3Cl)ccc2n1 | 1.5
Oc1c(N=Nc2nn[nH]n2)ccc2ccccc12 | 3.6
Nc1ccc(N=Nc2ccccc2)c2ccccc12 | -0.25

— the supplement of paper PMC5407854, “Inhibitor of ppGalNAc-T3-mediated O-glycosylation blocks cancer cell invasiveness and lowers FGF23 levels” (eLife, 2017)
